Measured values taken from PubChem BioAssay AID1159580 (chemical genetic matrix, 2015).
Several values for one entry are separate records, joined by “and”; a condition that tells them apart may be missing. Equal entries are not always repeated. The whole screen tested about 5,500 compounds, of which about 2,000 (36%) were called active. About 18% were inconclusive and are not listed. No stated cut-off is given here; in the data, active means normalized growth mostly below about 0.91 (no sharp cut-off); inconclusive means no clear call, values can overlap the other calls; inactive means mostly above about 0.92. The list shows a part of the results.

Experiment: chemical genetic growth profiling, strain panel (AID 1159580);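 further: tested at 20 µM; growth read once vehicle control cultures reached saturation at 30 °C; 1 = growth at the plate median or of vehicle wells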
Conditions: S. cerevisiae deletion strains, growth OD

Measured: normalized growth

CCCCCC(=O)O[C@]1(C(C)=O)CCC2C3CCC4=CC(=O)CC[C@]4(C)C3CC[C@@]21C (some centres undefined)
inactive: locus YAL013W, strain DEP1, stronger effect = lower value 1.02 | locus YAL021C, strain ccr4, stronger effect = lower value 1 | locus YAL026C, strain drs2, stronger effect = lower value 1.03 | locus YAL030W, strain snc1, stronger effect = lower value 1 | locus YBL061C, strain skt5, stronger effect = lower value 1 | locus YBR009C, strain hhf1, stronger effect = lower value 1.01 | locus YBR021W, strain FUR4, stronger effect = lower value 0.948 | locus YBR023C, strain chs3, stronger effect = lower value 0.985 | locus YBR171W, strain sec66, stronger effect = lower value 0.993 | locus YBR229C, strain ROT2, stronger effect = lower value 1.01 | locus YBR231C, strain swc5, stronger effect = lower value 0.991 | locus YBR279W, strain paf1, stronger effect = lower value 1 | locus YCL011C, strain gbp2, stronger effect = lower value 1.01 | locus YCL016C, strain dcc1, stronger effect = lower value 1 | locus YCL029C, strain bik1, stronger effect = lower value 1.01 | locus YCL061C, strain MRC1, stronger effect = lower value 0.971 | locus YCL069W, strain vba3, stronger effect = lower value 1.01 | locus YCR088W, strain abp1, stronger effect = lower value 0.995 | locus YDL005C, strain med2, stronger effect = lower value 0.996 | locus YDL035C, strain GPR1, stronger effect = lower value 1.02 | locus YDL040C, strain nat1, stronger effect = lower value 1.01 | locus YDL074C, strain BRE1, stronger effect = lower value 1.01 | locus YDL101C, strain DUN1, stronger effect = lower value 1.01 | locus YDL134C, strain PPH21, stronger effect = lower value 1.01 | locus YDL185W, strain tfp1, stronger effect = lower value 1.02 | locus YDL192W, strain arf1, stronger effect = lower value 1.01 | locus YDR001C, strain nth1, stronger effect = lower value 1.01 | locus YDR069C, strain doa4, stronger effect = lower value 0.995 | locus YDR101C, strain arx1, stronger effect = lower value 1.01 | locus YDR137W, strain rgp1, stronger effect = lower value 1.01 | locus YDR150W, strain NUM1, stronger effect = lower value 1.02 | locus YDR159W, strain sac3, stronger effect = lower value 0.976 | locus YDR162C, strain NBP2, stronger effect = lower value 0.996 | locus YDR195W, strain ref2 1.02 | locus YDR297W, strain sur2, stronger effect = lower value 1 | locus YDR318W, strain mcm21, stronger effect = lower value 1 | locus YDR334W, strain swr1, stronger effect = lower value 0.999 | locus YDR335W, strain msn5, stronger effect = lower value 1.01 | locus YDR388W, stronger effect = lower value 1.01 | locus YDR392W, strain spt3, stronger effect = lower value 0.91 | locus YDR502C, strain sam2, stronger effect = lower value 1.01 | locus YEL003W, strain gim4, stronger effect = lower value 1.02 | locus YEL037C, strain rad23, stronger effect = lower value 1 | locus YEL061C, strain CIN8 (second series), stronger effect = lower value 1 | locus YEL061C, strain CIN8, stronger effect = lower value 1 | locus YER015W, strain faa2, stronger effect = lower value 0.997 | locus YER016W, strain bim1, stronger effect = lower value 0.988 | locus YER110C, stronger effect = lower value 1.02 | locus YER111C, strain swi4, stronger effect = lower value 0.991 | locus YER155C, strain BEM2 (second series), stronger effect = lower value 1.01 | locus YER155C, strain BEM2, stronger effect = lower value 1.01 | locus YER167W, strain BCK2, stronger effect = lower value 1.01 | locus YFR010W, strain ubp6, stronger effect = lower value 1.02 | locus YGL078C, strain dbp3, stronger effect = lower value 1.01 | locus YGL086W, strain mad1, stronger effect = lower value 1.01 | locus YGL167C, strain pmr1, stronger effect = lower value 0.989 | locus YGL173C, strain kem1, stronger effect = lower value 1.01 | locus YGL227W, strain vid30, stronger effect = lower value 1 | locus YGL240W, strain doc1, stronger effect = lower value 0.976 | locus YGL248W, strain PDE1, stronger effect = lower value 1.01 | locus YGL253W, strain hxk2, stronger effect = lower value 1.01 | locus YGR135W, strain pre9, stronger effect = lower value 1.01 | locus YGR252W, strain gcn5, stronger effect = lower value 0.974 | locus YHR013C, strain ard1, stronger effect = lower value 1.01 | locus YHR027C, strain rpn1, stronger effect = lower value 0.999 | locus YHR030C, strain SLT2, stronger effect = lower value 1.03 and 0.978 | locus YHR079C, strain IRE1 (second series), stronger effect = lower value 1.01 | locus YHR079C, strain IRE1, stronger effect = lower value 0.976 | locus YHR094C, strain hxt1, stronger effect = lower value 1 | locus YHR129C, strain ARP1, stronger effect = lower value 1.01 | locus YHR142W, strain chs7, stronger effect = lower value 1.02 | locus YHR200W, strain rpn10, stronger effect = lower value 1.01 | locus YIL066C, strain RNR3, stronger effect = lower value 1.02 | locus YIL073C, strain SPO22, stronger effect = lower value 1.04 | locus YIL125W, strain kgd1, stronger effect = lower value 1.01 | locus YIR030C, strain dcg1, stronger effect = lower value 1.01 | locus YJL092W, strain hpr5, stronger effect = lower value 1.01 | locus YJL095W, strain BCK1 (second series), stronger effect = lower value 1 | locus YJL095W, strain BCK1, stronger effect = lower value 1.02 and 0.987 | locus YJL115W, strain asf1, stronger effect = lower value 1 | locus YJL129C, strain trk1, stronger effect = lower value 0.946 | locus YJL134W, strain LCB3, stronger effect = lower value 0.98 | locus YJL154C, strain vps35, stronger effect = lower value 1.02 | locus YJL164C, strain tpk1, stronger effect = lower value 1.01 | locus YJL166W, strain qcr8, stronger effect = lower value 1 | locus YJL168C, strain set2, stronger effect = lower value 1.01 | locus YJL187C, strain SWE1 (second series), stronger effect = lower value 1.01 | locus YJL187C, strain SWE1, stronger effect = lower value 0.997 | locus YJR043C, strain POL32, stronger effect = lower value 1.01
